Most compounds without a hit are left out; they make up all but 3.7% or so of the library.
PTHR1 ag: PTHR1 (human) receptor agonism. AID 743266. Potency, µM (series often up to 115 µM), for inactives: top-dose activation, most hits filed as activators. HEK293 GP2 PTHR1 cells, GloSensor cAMP luminescence, 1 h. actives 0.075% (n = 410,000); also: potency is read from the fitted curve at half-maximal effect; nearly all actives have a fitted effect of over 55% in size
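HEK-293-derived GP2 cells expressing PTHR1 and a GloSensor cAMP reporter, 3,000/well, plated overnight, given luciferin plus IBMX (each 0.5 mM as added) for 1 h at 37 °C, then compound for 1 h at 37 °C. Luminescence was read after 15 min at room temperature.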
DRD3 agonist: agonists of human D3 dopamine receptor | max activation, % | D3R DiscoveRx beta-arrestin cells, luminescence, 90 min | actives 0.58% (n = 410,000); in the data active = max activation above about 30%; also: 0% is about no effect
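Agonist-mode cell screen: cells plated at 1500/well and incubated overnight at 37 °C, then exposed to library compounds for 90 min at 37 °C. Detection reagent was added for 30–60 min at room temperature, and luminescence was read.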
B2AR arrestin: beta2AR (human) beta-arrestin recruitment activity | P07550 | beta-arrestin recruitment to beta2AR, cell-based reporter | Potency, µM (highest dose often 46.1 µM), inactives show at the top dose activation, actives largely listed as activators | actives 0.02% (n = 330,000) | AID 492947;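 also: potency is read from the fitted curve at half-maximal effect; 0% = DMSO controls and full agonism = EC100 isoproterenol or metaproterenol; nearly all actives have a fitted effect of over 65% in size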
Target sequence (P07550 whole entry, looked up): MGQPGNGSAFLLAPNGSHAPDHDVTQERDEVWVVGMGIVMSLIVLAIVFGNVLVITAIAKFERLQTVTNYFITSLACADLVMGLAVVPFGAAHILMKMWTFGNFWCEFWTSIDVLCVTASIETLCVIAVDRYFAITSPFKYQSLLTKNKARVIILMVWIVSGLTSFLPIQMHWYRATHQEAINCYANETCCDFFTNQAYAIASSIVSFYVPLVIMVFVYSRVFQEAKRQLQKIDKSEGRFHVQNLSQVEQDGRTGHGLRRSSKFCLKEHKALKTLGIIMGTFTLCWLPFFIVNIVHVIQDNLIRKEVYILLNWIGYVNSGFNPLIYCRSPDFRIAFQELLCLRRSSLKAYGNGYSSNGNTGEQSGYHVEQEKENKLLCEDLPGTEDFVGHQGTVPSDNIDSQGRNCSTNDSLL
D3 antag: antagonists of human D3 dopamine receptor; D3R cells, DiscoveRx beta-arrestin luminescence, antagonist mode; stronger effect = lower value; AID 652054; P35462; max response, negative = inhibition, %; actives 2.5% (n = 360,000); in the data active = max response below about -50%; inconclusive = no clear call, values can overlap the other calls; also: % is scaled to controls: 0 for no effect and ±100 for the full control effect
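Cells plated overnight at 1500 cells/well, then exposed to library compounds with dopamine controls for 90 minutes at 37 degrees C. DiscoveRx reagent added for 30–60 minutes at room temperature; luminescence read, quantitative HTS format.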
RGS4 inhibitor: blocks human RGS4-accelerated GTP hydrolysis | P49798 | Transcreener GDP fluorescence polarization, RGS4-accelerated GTP hydrolysis | Potency, µM (top dose mostly 114 µM), without a hit: at the highest dose activity change, negative = inhibition, usual class: inhibitors | actives 0.039% (n = 390,000) | AID 504845; also: potency is read from the fitted curve at half-maximal effect; % is scaled to controls: 0 for no effect and ±100 for the full control effect; nearly all actives have a fitted effect of over 75% in size
Target sequence (P49798 whole entry, looked up): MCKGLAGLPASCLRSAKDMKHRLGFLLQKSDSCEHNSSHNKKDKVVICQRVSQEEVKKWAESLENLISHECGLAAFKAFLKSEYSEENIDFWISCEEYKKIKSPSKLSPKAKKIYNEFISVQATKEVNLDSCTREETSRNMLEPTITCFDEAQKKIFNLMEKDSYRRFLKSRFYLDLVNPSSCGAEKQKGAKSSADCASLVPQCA
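MLSMR compounds (23 nl, pin-transferred) preincubated 10 min at room temperature with a 500nM (2x) first reagent, then RGS4 at 900nM (2x) plus Transcreener GDP mix added; fluorescence polarization (620/688 nm) read before and after 90 min at 30 °C.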
BRCA1 expr act: increases BRCA1 expression | Potency, µM (titrated, usually from 46.1 µM), inactives show at the top dose activation, actives largely listed as activators | actives 1.1% (n = 380,000) | AID 624202 | MCF7-BRCA1-FFLuc reporter, luminescence, 48 h; response scale: scaled: vehicle 0%, 10 µM genistein 100%; also: potency is read from the fitted curve at half-maximal effect; nearly all actives have a fitted effect of over 80% in size
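Cells: MCF7-BRCA1-FFLuc, 2000/well. Exposure: 48 h, 37 °C, 5% CO2. Read: luminescence, 15 min post-substrate. Controls: genistein 10 microM (maximal activation), DMSO (neutral).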
* = called active by the depositor; i = inactive; ? = inconclusive; · = no result given; [ ] = dose if it differs, or a comment. Unless noted, calls follow the shape of the dose curve; as a rule, active = well fitted curve in the direction sought with a large enough effect; inconclusive = small, poorly fitted or top-dose-only effect, or another doubt; inactive = no such curve, though single readings can be large; an effect the other way counts as inactive or inconclusive.

SMILES | PTHR1 ag | DRD3 agonist | B2AR arrestin | D3 antag | RGS4 inhibitor | BRCA1 expr act
C=CCn1c(=S)[nH]c2cc(C(=O)Nc3ccc(F)cc3)ccc2c1=O | -22% | 47* | 0% | 2 | -8% | -11%
CCN1C(=O)[C@@H]2[C@H](C1=O)[C@@H]1C(=O)Nc3ccccc3C(=O)N1[C@@H]2c1cccc(OC)c1 | -30% | -4 | 0% | 23 | -39% | 6%
Cc1ccccc1CNC(=O)c1ccccc1N | -1%[57.5 µM] | 30* | -1% | -8 | -6% | 2%
COc1cc(OC)c(OC)cc1CN1CCCC(C(=O)c2ccc3c(c2)OCO3)C1 (stereo not drawn) | -3% | -18 | 0% | -93* | 5%[11.4 µM] | -1%
O=C(/C=C/c1cccnc1)/C=C/c1cccnc1 | -22% | -17 | -1% | -102* | ? | -88%
COc1ccc2nc(SCC(=O)C(C)(C)C)[nH]c2c1 | i | -6 | -1% | 0 | -37% | 7.9µM*
COc1ccc(OCc2cccc(C(=O)Nn3cc([N+](=O)[O-])cn3)c2)cc1 | -17%[57.5 µM] | 0 | 0% | -65* | -22% | -112%
Cc1cc(C)n(-c2ccc(C(=O)Nc3sccc3C(N)=O)cc2)n1 | -23%[57.5 µM] | 1 | 0% | 3 | -37% | 1µM*
CCOC(=O)c1cnc(-c2ccccc2)nc1N(C)C | -2%[57.5 µM] | 7 | 0% | -9 | 5% | -49%
CCOc1cccc(/C=C/c2ccc3cccc(O)c3n2)c1O | -31% | 1 | 0% | -56* | -13% | -22%
COc1ccccc1C(NC(=O)C1CCN(CCc2ccc(Br)cc2)CC1)c1ccccn1 (stereo not drawn) | -3% | -14 | · | ? | · | 17%
Cc1cc(Cl)ccc1OCC(=O)N1CCCCC1 | i | 0 | 0% | 1 | -3%[11.4 µM] | 11µM*
CC1=NN(C(N)=S)C(=O)C1N=Nc1ccc([N+](=O)[O-])cc1 (stereo not drawn) | -18% | -1 | 7.1µM* | -15 | -2% | 4%
Cc1ccc(S(=O)(=O)/N=C2/C=C(Sc3ncn[nH]3)C(=O)c3ccccc32)c(C)c1 | · | · | -1% | · | · | ·
CNc1nc(C)c(C(=O)OCc2ccccc2)s1 | ? | 1 | -2% | -3 | 17% | 11µM*
COc1cc(F)ccc1-c1cc(C(=O)Nc2ccc(NC(C)=O)cc2)[nH]n1 | i | 4 | · | 30 | · | 8%
O=C1NC(=O)c2cc(Nc3ccccc3)c(Nc3ccccc3)cc21 | · | · | · | · | 19µM* | -40%
Clc1cc(Br)ccc1OCCOCCN1CCOCC1 | i | -16 | 0% | -82* | 2% | 46%
CCCCN1C(=O)C(CC(=O)NC2CCCC2)CC(C(=O)N2CCOCC2)=C1C (stereo not drawn) | 3% | -2 | · | 1 | · | 31%
CCN=C1S/C(=C\c2cn(C(C)=O)nc2-c2ccccc2)C(=O)N1CC | -20% | 64* | 2% | 58 | -3% | 3%
c1ccc(OCCn2c(COc3ccccc3)nc3ccccc32)cc1 | -46% | 3 | · | · | -1% | ·
Cc1ccc(OCCN2CCN(c3ncnc4sc(C)c(C)c34)CC2)cc1 | -29% | 33* | -1% | 16 | 34% | -64%
CCn1c(-c2ccc(F)cc2)n[nH]c1=S | -26% | -6 | 0% | -88* | -32% | 13%
Cn1c(NCc2ccccc2F)nc2cc(-c3cccc(Cl)c3)sc2c1=O | -25% | 0 | · | 25 | · | -1%
O=C(Nc1ccc(S(=O)(=O)NCc2cccnc2)cc1)c1ccccc1Cl | -52% | -8 | 0% | -83* | -12% | -32%
SMILES | PTHR1 ag | DRD3 agonist | B2AR arrestin | D3 antag | RGS4 inhibitor | BRCA1 expr act
CSc1nnc(NC(=O)c2ccc3c(c2)OCO3)s1 | -37% | -2 | 0% | -4 | -11% | -29%
CCCCCc1ccc(-c2ccc(OC)cc2)nc1 | -9% | 0 | 0% | 9 | -18% | 8.9µM*
COC(=O)c1ccc(NC(=O)CN2CCN(CC#N)CC2)cc1 | -22% | 3 | 0% | 6 | -20% | 12%
CCOC(=O)c1c(-c2ccccc2)csc1NC(=O)c1cccc(N2C(=O)CCC2=O)c1 | i | 62* | 0% | 44 | 14% | -1%
CCN(CCCNC(=O)c1cc2c(Cl)nc3ccccc3c2s1)Cc1ccccc1 | -5% | -16 | · | · | -8% | -26%
COc1cc(C(=O)NC2CC3CCCC(C2)N3C2CC2)cc(OC)c1OC (stereo not drawn) | i | -5 | -1% | -11 | 7%[11.4 µM] | 0%
CCCc1nc2c(s1)CCc1onc(-c3ccc(Br)cc3)c1-2 | -16% | 43* | · | 15 | -33% | -18%
CSc1ccc(CN2CCC(N3CCC(C(=O)NC4CC4)CC3)CC2)cc1 | -43% | 3 | · | -1 | · | -15%
N#CC1=C(SCC(=O)NC2CC2)NC(=O)C(C#N)C12CCCCC2 (stereo not drawn) | i | 18 | -1% | 19 | 6% | -22%
CCOC(=O)C(C)/C(C)=N/NC(=O)CCC(=O)Nc1cc(C)ccc1C (stereo not drawn) | -23% | 5 | 0% | -11 | -6% | 19%
N=c1n(CCN2CCCCC2)c2ccccc2n1CC(=O)c1cccs1 | i | -38 | -1% | -63* | 2% | -64%
COc1ccc(S(=O)(=O)N2CCCC(C(=O)NCc3ccncc3)C2)cc1Cl (stereo not drawn) | i | -1 | 0% | -71* | 6% | -9%
Cc1oc(-c2ccc(C(=O)NC(C)c3ccccc3)cc2)nc1CS(=O)(=O)c1ccccc1 (stereo not drawn) | i | -17 | · | · | 10% | ·
Cc1ccc(N(C(=O)CNC(=O)c2ccco2)C(C(=O)NC2CCCC2)c2ccncc2)cc1C (stereo not drawn) | 0% | 1 | 0% | 14 | 0% | 9%
O=C(O)CSCCC(=O)Nc1ccc(F)cc1 | -1%[57.5 µM] | 41* | -1% | -18 | -19% | 1%
CN(C)c1c([N+](=O)[O-])cc2[nH]c(=O)[nH]c2c1[N+](=O)[O-] | i | -16 | 0% | -69* | 1% | 18%
COc1ccccc1CNC(=O)[C@H](C)NC(=O)C1CCN(C(=O)[C@@H](N)Cc2ccccc2)CC1 | -2% | -3 | 0% | 13 | -4% | -23%
CCOCCc1nnc(NC(=O)Cc2c(F)cccc2Cl)s1 | -4% | 35* | 0% | -7 | 15% | 0%
Cc1cc(NC(C)c2ccccc2)n2ncc(-c3ccccc3)c2n1 (stereo not drawn) | -24% | 12 | 1% | 38 | 12% | 6.3µM*
COc1cccc(C(C)(O)c2nc(-c3ccc(S(C)(=O)=O)cc3)cs2)c1 (stereo not drawn) | -89% | 80* | · | -13 | · | -38%
CCN(Cc1cccs1)C(=O)CN1C(=O)NC(c2ccccc2)(c2ccccc2)C1=O | -11% | -6 | 4% | -12 | 8% | -19%
Cc1ccc(C(=O)COC(=O)CNC(=O)c2ccccc2)s1 | -18% | 1 | 0% | 14 | 6% | 2%

Screens from PubChem.
